An excerpt weighted towards active compounds, which were near 6.9% of everything screened.
MCF10A rerep: induces DNA re-replication in MCF 10a normal breast cells; MCF 10A DNA re-replication, Hoechst nuclear intensity, 48 h; Potency, µM (titrated, usually from 46.1 µM), for the others: top-dose activity, positive = re-replication, usual class: activators; 350,000 compounds, 2.9% hits; also: potency is read from the fitted curve at half-maximal effect; % of control where 0% means no effect; nearly all actives have a fitted effect of over 50% in size
Giardia kill: kills Giardia lamblia; Giardia lamblia trophozoite viability; activity change, % at 7.66 µM, hits read low; 340,000 compounds, 0.15% hits; in the data active = activity change below about -80%; inconclusive = between about -30% and that limit;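 also: parasites exposed to compound for two days anaerobically before the ATP read; % is scaled to controls: 0 for no effect and ±100 for the full control effect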
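Anaerobic 48 hrs incubation at 37 deg C of 100 trophozoites/well with test compounds; ATPLite 1-Step luminescence, 15-30 min RT, reports cellular ATP as viability.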
SW480 rerep: DNA re-replication induction in SW480 cells; Potency, µM (series often up to 46.1 µM), for the others: top-dose re-replication activation, actives largely listed as activators; 340,000 compounds, 1.8% hits; SW480 DNA re-replication, Hoechst DNA content imaging, 48 h; also: potency is read from the fitted curve at half-maximal effect; % of control where 0% means no effect; nearly all actives have a fitted effect of over 55% in size
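DNA re-replication was detected as more nuclei of elevated Hoechst intensity after 48 hr exposure to compound (23 nL pinned per well of 250 cells).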
S-ASM inh: inhibitors of human secretory acid sphingomyelinase; 340,000 compounds, 0.006% hits; placental ASM, HMU-PC fluorogenic substrate, 60 min; P17405; Potency, µM (series often up to 57.5 µM), without a hit: at the top dose activity change, negative = inhibition, actives largely listed as inhibitors; also: potency is read from the fitted curve at half-maximal effect
Target sequence (P17405 47-631 limits assumed): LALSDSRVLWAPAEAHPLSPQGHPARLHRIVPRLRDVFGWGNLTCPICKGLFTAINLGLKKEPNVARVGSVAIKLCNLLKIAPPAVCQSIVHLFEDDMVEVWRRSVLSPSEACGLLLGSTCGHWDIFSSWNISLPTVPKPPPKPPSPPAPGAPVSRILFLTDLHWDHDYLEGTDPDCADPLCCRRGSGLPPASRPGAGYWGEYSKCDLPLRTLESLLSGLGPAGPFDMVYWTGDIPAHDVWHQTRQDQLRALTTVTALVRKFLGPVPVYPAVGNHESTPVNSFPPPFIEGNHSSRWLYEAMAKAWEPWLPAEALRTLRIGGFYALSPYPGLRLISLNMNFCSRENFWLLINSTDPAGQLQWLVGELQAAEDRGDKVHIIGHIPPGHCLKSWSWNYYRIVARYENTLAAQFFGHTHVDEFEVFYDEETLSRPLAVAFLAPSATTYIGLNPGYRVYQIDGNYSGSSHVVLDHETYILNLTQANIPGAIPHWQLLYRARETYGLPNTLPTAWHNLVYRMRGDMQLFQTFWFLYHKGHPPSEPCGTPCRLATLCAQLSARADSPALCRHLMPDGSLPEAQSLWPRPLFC
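Human placenta-derived ASM enzyme was preincubated with compound for 10 minutes at room temperature, then given fluorogenic substrate HMU-PC0 (9 uM final) for 60 minutes at 37 °C; a pH 10 stop preceded fluorescence reading at Ex 386/Em 447 nm.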
KB-V1 MDR tox: kills drug-selected multidrug resistant KB-V1 cells. KB-V1 MDR cells viability, CellTiter-Glo, 72 h. Potency, µM (titrated, usually from 46.1 µM), actives largely listed as cytotoxic. 400,000 compounds, 3.4% hits; also: potency is read from the fitted curve at half-maximal effect; % is scaled to controls: 0 for no effect and ±100 for the full control effect; nearly all actives have a fitted effect of over 60% in size
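Readout: CellTiter-Glo luminescence, 10 min after addition. Cells: KB-V1 MDR subline, 72 h at 37 degrees C with compound. Analysis: corrected, normalized data fitted to concentration-effect curves.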
KB-3-1 tox: kills parental KB-3-1 adenocarcinoma cells; 400,000 compounds, 1.4% hits; Potency, µM (doses to about 46.1 µM), actives largely listed as cytotoxic; KB-3-1 viability, CellTiter-Glo ATP luminescence, 72 h; also: potency is read from the fitted curve at half-maximal effect; % is scaled to controls: 0 for no effect and ±100 for the full control effect; nearly all actives have a fitted effect of over 60% in size
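Viability of parental KB-3-1 cells, measured by CellTiter-Glo luminescence, followed a 72 h incubation at 37 °C with pinned compounds in phenol-red-free DMEM containing 10% FBS.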
The depositor's hits bear a star; i = inactive; ? = inconclusive; . = not tested or not shown. Unless noted, calls follow the shape of the dose curve; as a rule, active = well fitted curve in the direction sought with a large enough effect; inconclusive = small, poorly fitted or top-dose-only effect, or another doubt; inactive = no such curve, though single readings can be large; an effect the other way counts as inactive or inconclusive.

SMILES	MCF10A rerep	Giardia kill	SW480 rerep	S-ASM inh	KB-V1 MDR tox	KB-3-1 tox
COC(=O)[C@@]1(Cc2ccc(OC)cc2)[C@H]2c3cc(C(=O)N4CCCC4)n(CCn4cc([N+](=O)[O-])nc4C)c3C[C@H]2CN1C(=O)c1ccccc1	8%	-83*	0%	0%	i	i
O=C(c1ccc(F)cc1)N1CCN(S(=O)(=O)c2ccc3c(c2)OCCO3)CC1	.	.	.	.	?	i
CCOc1ccccc1NC(=O)CCCc1nc2ccccc2c(=O)[nH]1	28%	6	6%	-2%	18µM*	i
O=C(Nc1ccc(S(=O)(=O)N2CCCCCC2)cc1)c1ccc(Br)o1	14%	3	6%	-10%	5.8µM*	?
COC(=O)C1=CN(c2ccc(OC)cc2)C(N)=C(C#N)C1c1cccc2ccccc12 (configuration not stated)	.	.	.	.	?	18µM*
COc1ccc(NS(=O)(=O)c2ccccc2)cc1NS(=O)(=O)c1ccccc1	.	.	.	.	i	i
O=C(Nc1cccc(Nc2ccccc2)c1)c1cnn2c1NC(=C1CC1)C=C2C(F)F	.	.	.	.	i	i
CC(NO)/C(=N\O)c1cccs1 (configuration not stated)	3.7µM*	13	?	0%	i	i
CCN1CCN(CCCNC(=O)c2cc3sccc3n2CC)CC1	5%	32	?	4%	i	i
CCC(C)[C@H](NC(=O)Nc1ccc2c(c1)OCCO2)C(=O)OC (some centres not stated)	1%	11	-5%	1%	i	i
O=S(=O)(c1nccs1)N1CCN(c2nc(-c3cccs3)nc3ccccc23)CC1	.	2	.	.	.	.
COCC(C)NC(=O)CSc1ncnc2sc(-c3ccccc3)cc12 (configuration not stated)	?	11	-4%	.	?	i
C1=Cc2ccccc2/C1=C\c1cc[cH-]c1.[Fe+2].c1cc[cH-]c1	.	.	.	.	?	i
Clc1ccccc1-c1nnc(SCc2nc(-c3ccccc3)no2)n1-c1ccccc1	.	.	.	.	i	?
COC(=O)Oc1ccc(/C=C/C(=O)OC(C)C)cc1OC(=O)OC	?	-1	-2%	48%	i	i
COc1ccc(-c2noc(CN(C)S(=O)(=O)c3ccc(Cl)cc3)n2)cc1OC	1%	11	-2%	-4%	7.3µM*	?
O=c1/c(=C\c2cccc(O)c2)sc2nc(-c3ccccc3)c(-c3ccccc3)n12	4.6µM*	-21	-6%	-16%	i	i
COc1ccc(-c2cn3nc(SCC(=O)NC4CCCCC4)ccc3n2)cc1	3.7µM*	-2	8.2µM*	i	i	i
CCCNC(=O)c1cc(C2CCCCN2C(=O)c2cc(C(C)(C)C)nn2C)on1 (configuration not stated)	.	.	.	.	16µM*	?
COC(=O)[C@H](Cc1c[nH]c2ccccc12)NCc1cccc(B(O)O)c1	-8%	-2	4.6µM*	2%	i	i
C(=Nc1cnc2ccccc2c1)c1ccc2ccccc2n1	.	.	.	.	i	i
CCN(CCS(=O)(=O)c1ccc(Cl)cc1)C(=O)Nc1ccc(Cl)cc1	-6%	-11	9%	-2%	i	i
O=C(NC(=S)Nc1cccc(Cl)c1N1CCCCC1)c1cccs1	3.3µM*	10	?	-12%	?	?
O=c1[nH]cnc2cc(-c3ccccc3)sc12	5%	-23	-5%	-1%	6.5µM*	16µM*
CCCc1nn2c(=O)cc(COC(=O)c3ccc4c(c3)OCO4)nc2s1	.	.	.	.	i	i
SMILES	MCF10A rerep	Giardia kill	SW480 rerep	S-ASM inh	KB-V1 MDR tox	KB-3-1 tox
Cn1c(=O)[nH]c(=O)c2c1nc(SCCO)n2CCCc1ccccc1	?	1	-17%	-5%	?	i
Cc1cccc(CSCCNC(=S)Nc2ccccc2)c1	17%	20	0%	-3%	18µM*	?
CC1CCN(CC(CS(=O)(=O)c2ccc([N+](=O)[O-])cc2)N2CCC(C)CC2)CC1 (configuration not stated)	1.8µM*	-22	2.9µM*	-1%	?	5.2µM*
ClC(=Nc1cccc2ccccc12)N(c1ccccc1)c1ccccc1	.	.	.	.	i	i
CC(=O)c1c(C)[nH]c(C(=O)C(C)Sc2nnc(NC3CC3)s2)c1C (configuration not stated)	18µM*	19	-2%	-1%	.	.
COc1ccc(C#Cc2c(-c3ccccc3)n(C)c3ccccc23)cc1	?	7	?	482%	i	?
CCc1ccc2n(-c3ccc(OC)cc3)c([S-])c(C(=O)Nc3cc(C)cc(C)c3)[n+]2c1	?	14	24%	56%	i	i
Cc1ccc(/C=N/NC(=O)C2COc3ccccc3O2)s1 (configuration not stated)	1.8µM*	3	2.8µM*	-1%	?	2.1µM*
O=C(NCc1ccco1)c1cc2nc(C3CC3)cc(C(F)(F)F)n2n1	6%	7	-1%	-5%	?	i
CCCOc1ccccc1C1CC(=O)Nc2cc3c(cc21)OCCO3 (configuration not stated)	?	4	?	6%	2.6µM*	1.3µM*
FC(F)(F)c1nnc2c(Sc3ccccc3)nc3ccc(Cl)cc3n12	12µM*	5	?	8%	?	?
CCOc1ccccc1NC(=O)CSc1ccc2nc(-c3ccccc3)cn2n1	.	.	.	.	i	i
CCN(c1ccccc1)S(=O)(=O)c1cc(Br)cc2c1N(C(=O)C1CC1)CC2	.	.	.	.	?	i
Nc1nc(N)c2sc3nc(C(F)(F)F)cc(C(F)(F)F)c3c2n1	?	-9	-3%	-11%	18µM*	i
Fc1cccc(Cc2c(-c3ccccc3)nc3c4ccccc4ccn23)c1	.	.	.	.	?	i
Nc1nc(=S)[nH]c2c1C1(CCCCC1)Cc1ccccc1-2	2%	0	-92%	9%	23µM*	?
CC(=O)Nc1cccc(-c2ccnc3c2CC(C(=O)NCc2ccco2)O3)c1 (configuration not stated)	.	.	.	.	i	5.8µM*
OC(CNCc1ccco1)COc1ccccc1 (configuration not stated)	8%	-6	17%	2%	0.0018µM*	i
COc1nc(=O)n(C2CCCO2)cc1C (configuration not stated)	2%	-5	3%	-3%	i	i
CC1C(=O)N(Cc2cn(Cc3ccco3)nn2)CCS(=O)(=O)N1Cc1ccc(-c2ccc(F)cc2)cc1 (configuration not stated)	.	.	.	.	i	i
CCc1noc(C)c1C(=O)N1CC(C)SC1=Nc1ccc(Cl)cc1 (configuration not stated)	8%	-10	1%	-3%	16µM*	i
COc1ccc(-n2c(=O)c(CCC(=O)N(C)Cc3ccccc3C)nc3ccccc32)cc1	-19%	5	-8%	-1%	i	i
C/C(=N\NC(=O)c1c(Cl)c(C)nn1C)c1ccc(NC(=O)C2CCC2)cc1	?	-9	1.8µM*	19%	3.3µM*	1µM*
O=C1COc2ccc(-c3cc(-c4ccccc4)c4c(n3)-c3ccccc3OC4)cc2N1	.	.	.	.	i	i
